Laboratory results from paper PMC7826789 (International Journal of Molecular Sciences, 2021).

How the values were obtained:
Settings in all cases: Compound Concentration (nM):1000
NEK3 = tested on: NEK3
NEK4 = tested on: NEK4
NEK5 = tested on: NEK5
NEK6 = tested on: NEK6
NEK7 = tested on: NEK7
NEK9 = tested on: NEK9
NIK = tested on: T1, NIK
T1 construct: gene MAP3K14

NIM1 = tested on: T2, NIM1
T2 construct: gene MGC42105

NLK = tested on: NLK
OSR1 = tested on: T3, OSR1
T3 construct: gene OXSR1

PAK1 = tested on: PAK1
PAK2 = tested on: PAK2
PAK3 = tested on: PAK3
PAK4 = tested on: PAK4
PAK6 = tested on: PAK6
PAK7 = tested on: PAK7
PCTK1 = tested on: T4, PCTK1
T4 construct: gene CDK16

PCTK2 = tested on: T5, PCTK2
T5 construct: gene CDK17

PCTK3 = tested on: T6, PCTK3
T6 construct: gene CDK18

PDGFRA = tested on: PDGFRA
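Further: KINOMEscan scanMAX binding as percent activity remaining versus control; lower means stronger binding.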

Structure (SMILES) | Percent Control (NEK3) | Percent Control (NEK4) | Percent Control (NEK5) | Percent Control (NEK6) | Percent Control (NEK7) | Percent Control (NEK9) | Percent Control (NIK) | Percent Control (NIM1) | Percent Control (NLK) | Percent Control (OSR1) | Percent Control (PAK1) | Percent Control (PAK2) | Percent Control (PAK3) | Percent Control (PAK4) | Percent Control (PAK6) | Percent Control (PAK7) | Percent Control (PCTK1) | Percent Control (PCTK2) | Percent Control (PCTK3) | Percent Control (PDGFRA)
CN(C)c1cc2c(Nc3ccc4c(cnn4Cc4ccccc4)c3)ncnc2cn1 [GW282974X] | 77% | 99% | 48% | 27% | 78% | 88% | 86% | 74% | 90% | 100% | 89% | 79% | 26% | 98% | 87% | 88% | 87% | 100% | 100% | 100%
O=C1Nc2ccc(C(=O)c3ccco3)cc2C1=Cc1cc(Cl)c(O)c(Cl)c1 [GW406108X] | 100% | 83% | 100% | 94% | 100% | 100% | 100% | 93% | 100% | 100% | 100% | 80% | 100% | 100% | 80% | 100% | 100% | 100% | 91% | 79%
COc1ccc(COc2ccc(Cc3cnc(N)nc3N)cc2OC)cc1 [GW632580X] | 97% | 77% | 100% | 95% | 77% | 85% | 94% | 86% | 100% | 100% | 100% | 100% | 62% | 100% | 92% | 100% | 84% | 100% | 73% | 91%
NS(=O)(=O)c1ccc(N/N=C2\C(=O)Nc3ccc(-c4cnco4)cc32)cc1 [GW276655] | 96% | 99% | 72% | 77% | 82% | 79% | 37% | 84% | 100% | 100% | 87% | 82% | 100% | 95% | 76% | 88% | 1.4% | 76% | 100% | 79%
COc1ccc2cc(-c3c(-c4ccncc4)nc(-c4ccc(S(C)(=O)=O)cc4C)n3C)ccc2c1 [SB-633825] | 65% | 75% | 35% | 91% | 65% | 57% | 53% | 63% | 81% | 70% | 87% | 85% | 12% | 81% | 97% | 87% | 74% | 100% | 100% | 91%
CC1=C(C(=O)Nc2ccc3[nH]ncc3c2)C(c2ccc(Cl)c(Cl)c2)CC(=O)N1 (centres unmarked) [GSK299115A] | 80% | 89% | 58% | 95% | 87% | 68% | 76% | 79% | 78% | 73% | 94% | 84% | 96% | 82% | 79% | 91% | 85% | 100% | 93% | 100%
Cl.O=C(Nc1ccc(Oc2ccc3[nH]c(NC(=O)c4ccccc4)nc3c2)cc1)Nc1cc(C(F)(F)F)ccc1F [GW709042A] | 98% | 83% | 95% | 92% | 100% | 20% | 100% | 88% | 95% | 100% | 93% | 90% | 5.9% | 100% | 96% | 100% | 100% | 100% | 96% | 35%
Nc1ncnc2occ(-c3ccc(NC(=O)Nc4cc(C(F)(F)F)ccc4F)cc3)c12 [GW770249X] | 98% | 71% | 82% | 100% | 100% | 38% | 100% | 100% | 100% | 100% | 100% | 100% | 31% | 100% | 100% | 100% | 82% | 29% | 31% | 1.4%
COc1cc(/C=N/Nc2ncnc3[nH]ncc23)ccc1O [GW578748X] | 43% | 98% | 100% | 100% | 96% | 100% | 100% | 37% | 100% | 100% | 100% | 97% | 58% | 100% | 100% | 100% | 100% | 100% | 100% | 7.6%
CCn1c(-c2nonc2N)nc2c(C#CC(C)(C)O)nc(OCCNC)cc21.Cl [GSK949675] | 100% | 100% | 100% | 95% | 100% | 100% | 1.5% | 100% | 100% | 100% | 100% | 52% | 100% | 75% | 60% | 46% | 82% | 100% | 100% | 100%
